Assay results from paper PMC12864922, “TDP-43 directly inhibits mRNA accumulation in neurites through modulation of mRNA stability”.
Whole data set: some 9,900 sequences, median “r (bound/input frequency ratio)” near 0.7, cut for the highest 2% near 6.5. Many of the other results were omitted from the sample, so the highest values are more common in it than they were.

B1: ENSMUSG00000031028.69|Tub|109:121;139:143 (ssRNA)
RNA: GGGAGUUCUACAGUCCGACGAUCGCUUCGAUAUCCGCAUGCUAUGGAGGUACAGAGGGAGAGGAAGCACAAGCCUGGCUGCUGUGGCUCAGCCAUCCACUCAGCCUACGAGUCAGAGACAGUGGGUGUCCCGGGAAGCAGGGGUACAGUGACACACACACAUACUACAGGGCACUCAAGCUCAUACUAGAAAAAGCUCUGGUGGUCAGCAGAAAGCACUCCCACUUCAAAAGGGCCCAUUAGGCCCAAAGGGGGUUAGGAGUGGUAGGGAUAGGUGCGUGGCAGGUCCCUGCUAGGAUUGCAGCUCUUGCGGUCGCACUAGUGUGGAAUUCUCGGGUGUCAAGG
B2: ENSMUSG00000028439.266|Fam219a|244:248 (ssRNA)
RNA: GGGAGUUCUACAGUCCGACGAUCGCUUCGAUAUCCGCAUGCUAUGCUGGUCUGGUCUGAGGGAGGAAAGCUGAGGCUGUAGCUCAGUGAGAUGGUGGCUCUCCCAUGGCUGAAGACAAGUGCAAGCAGAGAGAGCCUCAGGCUGCUGGGCCUCGGACCCACGAGCCUCCUCUCACUGAGCCAGUGCGGCCAGAGUGUCUCUCCUUCAGGCGCCCCACAUGCCAGCAUUUCCACCCUCUGGAUUCUCCUCACAUGUCACUCUCCAGGUGCCGGGGCCUAGAGUGGGCCACACAGAAGGAGGAGUCUCUUGCGGUCGCACUAGUGUGGAAUUCUCGGGUGUCAAGG
B3: ENSMUSG00000042529.487|Kcnj12 (ssRNA)
RNA: GGGAGUUCUACAGUCCGACGAUCGCUUCGAUAUCCGCAUGCUAGAUGUGCGUCUCACUGGCCUCUGCCUGCCUCUCCCGCCUGCGGAGCACUUACACUUCCUGGGGCCCCUGCAGCUGGACCAUGUACAGGGCUCCCUGGGGCUUGUCCUCAGGGGCAGAGAAGGACAUGGUGGCAGCAGCACUGAGAACAGGAGCAUGGCCUCUCUCAGACCCCAGGGCAGUCAUUCAGUCUUUUCCAUGGACACUCCCCACCGCUCCACAUACUGCCUCCGCCUCAUUCUUGGGCUCUUCCUGCCUUGCUGCUCUUGCGGUCGCACUAGUGUGGAAUUCUCGGGUGUCAAGG
B4: ENSMUSG00000004113.203|Cacna1b (ssRNA)
RNA: GGGAGUUCUACAGUCCGACGAUCGCUUCGAUAUCCGCAUGCUAGCAUCGUGGAUGAGGUACGGCCUCAGGAAGCAUCGGGUGGAUUGGGUGGGAGCUGCUCAGAGCAGCACGGGGGCUUGUGUCUUAGGGACAUUGACAGUGUCCAUCAGCAUGUCAGAGAAGCAGCUGUAGUGCCCGUGUUUCUCCCUGAGUCAUGGGUUCUGAAGAAGCCAGAGCGGCACAAUGCGUGCUUGCAUGAGGCACUUUCAGCCUUUUUAAAUCUGACUCUCAGGGAUGGGAUGCCUGCCAAGUAGGGUGUAAUCCUCUUGCGGUCGCACUAGUGUGGAAUUCUCGGGUGUCAAGG
B5: ENSMUSG00000058297.38|Spock2|23:27;31:44;53:64;78:84;93:102;108:133 (ssRNA)
RNA: GGGAGUUCUACAGUCCGACGAUCGCUUCGAUAUCCGCAUGCUAUCCAGUGGGGGAGGACUGGGGACACACGCUACACACAUACACACAUAUGAGAACACACACAUACAUGUGAGAUGUGACACACACAUGUGAGAACACACAUACUGAGAACACACACACACACACACACACACACAUGUGAGUCACCCAAAGGUCCCUAUGUUAUUGAUUUUCAAAUGCACACUUUCACACACAAGGAUACACUAACAGACCAAAAUCAAUGAGAUGUCCCUGAUCCUGCCCCUCAGCCCAACACCUGGAAUCUCUUGCGGUCGCACUAGUGUGGAAUUCUCGGGUGUCAAGG
B6: ENSMUSG00000058297.40|Spock2 (ssRNA)
RNA: GGGAGUUCUACAGUCCGACGAUCGCUUCGAUAUCCGCAUGCUAGGACUGGGGAGUGUGGCUUGUGUGUAUGUGUGAUAUGAGAUGUGUGUGUAUGAUGUGAGAUGUGAGUGUGUGAUGUGAGAUGUGUGUAUGUGAGAUGUGUGUGUGUGUGUGUGUGUGUGUGAUGUGAGUCACCCAAAGGUCCCUAUGUUAUUGAUUUUCAAAUGCACACUUUCACACACAAGGAUACACUAACAGACCAAAAUCAAUGAGAUGUCCCUGAUCCUGCCCCUCAGCCCAACACCUGGAAUCCCUGCCCUGCCCUCUUGCGGUCGCACUAGUGUGGAAUUCUCGGGUGUCAAGG
B7: ENSMUSG00000058297.39|Spock2 (ssRNA)
RNA: GGGAGUUCUACAGUCCGACGAUCGCUUCGAUAUCCGCAUGCUAGGGGGAGGACUGGGGAGUGUGGCUUGUGUGUAUGUGUGAUAUGAGAUGUGUGUGUAUGAUGUGAGAUGUGAGUGUGUGAUGUGAGAUGUGUGUAUGUGAGAUGUGUGUGUGUGUGUGUGUGUGUGUGAUGUGAGUCACCCAAAGGUCCCUAUGUUAUUGAUUUUCAAAUGCACACUUUCACACACAAGGAUACACUAACAGACCAAAAUCAAUGAGAUGUCCCUGAUCCUGCCCCUCAGCCCAACACCUGGAAUCCCUGCCUCUUGCGGUCGCACUAGUGUGGAAUUCUCGGGUGUCAAGG
B8: ENSMUSG00000058297.38|Spock2 (ssRNA)
RNA: GGGAGUUCUACAGUCCGACGAUCGCUUCGAUAUCCGCAUGCUAUCCAGUGGGGGAGGACUGGGGAGUGUGGCUUGUGUGUAUGUGUGAUAUGAGAUGUGUGUGUAUGAUGUGAGAUGUGAGUGUGUGAUGUGAGAUGUGUGUAUGUGAGAUGUGUGUGUGUGUGUGUGUGUGUGUGAUGUGAGUCACCCAAAGGUCCCUAUGUUAUUGAUUUUCAAAUGCACACUUUCACACACAAGGAUACACUAACAGACCAAAAUCAAUGAGAUGUCCCUGAUCCUGCCCCUCAGCCCAACACCUGGAAUCUCUUGCGGUCGCACUAGUGUGGAAUUCUCGGGUGUCAAGG
B9: ENSMUSG00000058297.41|Spock2 (ssRNA)
RNA: GGGAGUUCUACAGUCCGACGAUCGCUUCGAUAUCCGCAUGCUAGGGAGUGUGGCUUGUGUGUAUGUGUGAUAUGAGAUGUGUGUGUAUGAUGUGAGAUGUGAGUGUGUGAUGUGAGAUGUGUGUAUGUGAGAUGUGUGUGUGUGUGUGUGUGUGUGUGAUGUGAGUCACCCAAAGGUCCCUAUGUUAUUGAUUUUCAAAUGCACACUUUCACACACAAGGAUACACUAACAGACCAAAAUCAAUGAGAUGUCCCUGAUCCUGCCCCUCAGCCCAACACCUGGAAUCCCUGCCCUGCCUAAUCACUCUUGCGGUCGCACUAGUGUGGAAUUCUCGGGUGUCAAGG
B10: ENSMUSG00000058297.37|Spock2 (ssRNA)
RNA: GGGAGUUCUACAGUCCGACGAUCGCUUCGAUAUCCGCAUGCUACCUGGCUCCAGUGGGGGAGGACUGGGGAGUGUGGCUUGUGUGUAUGUGUGAUAUGAGAUGUGUGUGUAUGAUGUGAGAUGUGAGUGUGUGAUGUGAGAUGUGUGUAUGUGAGAUGUGUGUGUGUGUGUGUGUGUGUGUGAUGUGAGUCACCCAAAGGUCCCUAUGUUAUUGAUUUUCAAAUGCACACUUUCACACACAAGGAUACACUAACAGACCAAAAUCAAUGAGAUGUCCCUGAUCCUGCCCCUCAGCCCAACACCCUCUUGCGGUCGCACUAGUGUGGAAUUCUCGGGUGUCAAGG

Target: TDP-43 (Homo sapiens, UniProt Q13148 1-414)
Sequence (Q13148 whole entry): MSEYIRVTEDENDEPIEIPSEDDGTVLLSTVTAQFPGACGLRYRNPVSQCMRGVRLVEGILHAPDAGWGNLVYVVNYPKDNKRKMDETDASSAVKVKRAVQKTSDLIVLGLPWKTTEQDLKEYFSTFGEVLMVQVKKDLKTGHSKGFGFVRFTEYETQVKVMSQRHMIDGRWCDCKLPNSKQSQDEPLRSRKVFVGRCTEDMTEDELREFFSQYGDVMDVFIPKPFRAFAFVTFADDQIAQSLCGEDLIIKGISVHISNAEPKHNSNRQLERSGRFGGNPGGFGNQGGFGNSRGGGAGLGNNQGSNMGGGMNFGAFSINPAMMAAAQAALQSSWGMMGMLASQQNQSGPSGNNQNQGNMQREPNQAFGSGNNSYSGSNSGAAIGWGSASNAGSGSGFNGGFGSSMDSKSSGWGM
Assay: RNA Bind-n-Seq with designed 260-mer pool; 25 mM Tris-HCl, 150 mM KCl, 3 mM MgCl2, BSA (printed 500 mg/mL), 20 units/mL SUPERase IN; pH not stated; 500 nM RNA pool, 1 h, 4 C; TDP-43 5, 50, 500 nM; high values mean tight binding
Conditions: protein: recombinant; tags: SBP (GST cleaved off with PreScission; pGEX-GST-SBP)
Summary of the method: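 Duplicate measurements used two independent batches of recombinant SBP-tagged TDP-43, which was captured on streptavidin beads at 5, 50 or 500 nM. The beads were incubated with 500 nM of an in vitro-transcribed 260-nt 3′ UTR oligo pool for 1 h at 4 °C in 25 mM Tris-HCl, 150 mM KCl, 3 mM MgCl2, BSA and SUPERase IN. After washing, biotin elution, reverse transcription, PCR amplification and sequencing, binding was expressed as R: each oligo's normalized read abundance in the bound sample over its abundance in input.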

Binder | binding signal
B1 | 0.841 R (bound/input frequency ratio)
B2 | 0.614 R (bound/input frequency ratio)
B3 | 0.428 R (bound/input frequency ratio)
B4 | 1.21 R (bound/input frequency ratio)
B5 | 2.11 R (bound/input frequency ratio)
B6 | 8.17 R (bound/input frequency ratio)
B7 | 5.98 R (bound/input frequency ratio)
B8 | 6.55 R (bound/input frequency ratio)
B9 | 5.21 R (bound/input frequency ratio)
B10 | 6.03 R (bound/input frequency ratio)
